The source made the active and inactive calls.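 How the source made its calls, unless noted: active means normalized viability below 100% at a tested concentration; inactive means the rest.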
Key:
[1] = drug combination growth inhibition, ovarian cancer – cell-based, oncology-focused library, rucaparib conditional, profiling panel (AID 1508598); conditions: patient-derived ovarian cancer cells, CellTiter-Glo viability, 144 h, stronger effect = lower value
[2] = viability loss with induced miR-34 in A549 – imaging, A549 dox-inducible miR-34, nuclei and caspase counts, primary screen (AID 1347080;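 active means compounds whose cell count with miR-34 switched on is under 0.7 times the count with it off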); conditions: A549 miR-34 inducible, Hoechst nuclei count, 48 h
[3] = MELAS cybrid and Rieske KO viability enhancers – cell-based, MELAS cybrids, Rieske KO mouse fibroblasts, CellTiter-Glo, primary screen (AID 1508586;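 active means mean z-score across replicates of 1.96 or higher in either the MELAS or the Rieske mutant cell line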;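 further: z relative to plate mean and SD of compound and empty wells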); conditions: low glucose
[4] = at 1.25 µM, OCI-C5x cells, with rucaparib 10 µM, 100% = cells with rucaparib alone
[5] = at 1.25 µM, OCI-C5x cells, without rucaparib
[6] = at 1.25 µM, OCI-P5x cells, with rucaparib 20 µM, 100% = cells with rucaparib alone
[7] = at 1.25 µM, OCI-P5x cells, without rucaparib
[8] = at 5 µM, OCI-C5x cells, with rucaparib 10 µM, 100% = cells with rucaparib alone
[9] = at 5 µM, OCI-C5x cells, without rucaparib
[10] = at 5 µM, OCI-P5x cells, with rucaparib 20 µM, 100% = cells with rucaparib alone
[11] = at 5 µM, OCI-P5x cells, without rucaparib
[12] = stronger effect = lower value, cell number ratio, induced over uninduced
[13] = measured here: relative caspase fold change +Dox/-Dox
[14] = measured here: total cells with miR-34 induction, stronger effect = lower value
[15] = measured here: total cells without miR-34 induction
[16] = MELAS cybrid survival, CellTiter-Glo 48 h, stronger effect = higher value
[17] = Rieske KO mouse fibroblast survival, CellTiter-Glo 72 h

CN(C)CCSSCCNC(=O)C1CCN(C(=O)CSc2ccc(Cl)cc2)CC1
inactive: viability [1, 4] 120% | viability [1, 5] 112% | viability [1, 8] 137% | viability [1, 9] 140%
active: viability [1, 6] 93.2% | viability [1, 7] 90.1% | viability [1, 10] 88.3% | viability [1, 11] 87.3%

C=C1C(CO)C(O)CC1n1cnc2c(=O)[nH]c(N)nc21 (configuration not stated)
inactive: fold change [2, 12] 1.01 | z-score [3, 16] -0.366
-0.0519: z-score [3, 17]
0.924: fold change [2, 13]
7170: cell count [2, 15]
7270: cell count [2, 14]

NC(=O)CCCSc1nc(N)nc(-c2c(Cl)cc3c4c(cccc24)COC3)n1
2430: cell count [2, 14]
-2.67: z-score [3, 17]
2570: cell count [2, 15]
0.479: fold change [2, 13]
active: z-score [3, 16] 2.88 | viability ([1]; at 0.000305 µM, OCI-C5x cells, without rucaparib) 95.8% | viability ([1]; at 0.00122 µM, OCI-P5x cells, with rucaparib 20 µM, 100% = cells with rucaparib alone) 98% | viability ([1]; at 0.00122 µM, OCI-P5x cells, without rucaparib) 96.2% | viability ([1]; at 0.00488 µM, OCI-P5x cells, without rucaparib) 98.7% | viability ([1]; at 0.0195 µM, OCI-P5x cells, without rucaparib) 94.9% | viability ([1]; at 0.0781 µM, OCI-C5x cells, without rucaparib) 98.7% | viability ([1]; at 0.0781 µM, OCI-P5x cells, with rucaparib 20 µM, 100% = cells with rucaparib alone) 16.9% | viability ([1]; at 0.0781 µM, OCI-P5x cells, without rucaparib) 38.5% | viability ([1]; at 0.313 µM, OCI-C5x cells, with rucaparib 10 µM, 100% = cells with rucaparib alone) 74.7% | viability ([1]; at 0.313 µM, OCI-C5x cells, without rucaparib) 35.4% | viability ([1]; at 0.313 µM, OCI-P5x cells, with rucaparib 20 µM, 100% = cells with rucaparib alone) 14.5% | viability ([1]; at 0.313 µM, OCI-P5x cells, without rucaparib) 8.07% | viability [1, 4] 16% | viability [1, 5] 7.19% | viability [1, 6] 7.31% | viability [1, 7] 5.49% | viability [1, 8] 9.52% | viability [1, 9] 6.09% | viability [1, 10] 4.5% | viability [1, 11] 3.17%
inactive: fold change [2, 12] 0.945 | viability ([1]; at 0.000305 µM, OCI-C5x cells, with rucaparib 10 µM, 100% = cells with rucaparib alone) 109% | viability ([1]; at 0.000305 µM, OCI-P5x cells, with rucaparib 20 µM, 100% = cells with rucaparib alone) 104% | viability ([1]; at 0.000305 µM, OCI-P5x cells, without rucaparib) 102% | viability ([1]; at 0.00122 µM, OCI-C5x cells, with rucaparib 10 µM, 100% = cells with rucaparib alone) 107% | viability ([1]; at 0.00122 µM, OCI-C5x cells, without rucaparib) 101% | viability ([1]; at 0.00488 µM, OCI-C5x cells, with rucaparib 10 µM, 100% = cells with rucaparib alone) 114% | viability ([1]; at 0.00488 µM, OCI-C5x cells, without rucaparib) 103% | viability ([1]; at 0.00488 µM, OCI-P5x cells, with rucaparib 20 µM, 100% = cells with rucaparib alone) 106% | viability ([1]; at 0.0195 µM, OCI-C5x cells, with rucaparib 10 µM, 100% = cells with rucaparib alone) 125% | viability ([1]; at 0.0195 µM, OCI-C5x cells, without rucaparib) 111% | viability ([1]; at 0.0195 µM, OCI-P5x cells, with rucaparib 20 µM, 100% = cells with rucaparib alone) 103% | viability ([1]; at 0.0781 µM, OCI-C5x cells, with rucaparib 10 µM, 100% = cells with rucaparib alone) 147%

— PubChem BioAssay
